Measured values as given in PubChem BioAssay (EPA / NIEHS).
Where “and” joins values, the source holds several entries; their conditions need not be identical. Equal entries are not always repeated. Calls of active or inactive are those of the source. Rule for the calls: active = hit-call score of the fitted dose curve at least 0.9, where 1 is the maximum; inactive = score below 0.9.

read-out: Interleukin-8 (IL8), CXCL8 (gene 3576); test: BSK_3C_IL8: BioMAP Diversity Plus: 3C Assay for Interleukin-8 (IL8) Biomarker Activity (AID 2283020); conditions: primary human endothelial cells (HUVEC); actives raise or lower the signal
Experimental: BSK_3C is a cell-based, multiplexed-readout assay that uses umbilical vein endothelium, a human vascular primary cell, with measurements taken at 24 hours after chemical dosing in a 96-well plate.BSK_3C_IL8 is an assay component measured in the BSK_3C assay. It measures IL-8 antibody related to regulation of gene expression using ELISA technology.Data from the assay component BSK_3C_IL8 was analyzed into 1 assay endpoint. This assay endpoint, BSK_3C_IL8, was analyzed with bidirectional fitting relative to DMSO as the negative control and baseline of activity. Using a type of binding reporter, gain or loss-of-signal activity can be used to understand changes in the signaling as they relate to the gene CXCL8. Furthermore, this assay endpoint can be referred to as a primary readout, because this assay has produced multiple assay endpoints where this one serves a signaling function. To generalize the intended target to other relatable targets, this assay endpoint is annotated to the cytokine intended target family, where the subfamily is interleukins.
The levels of cell surface (or secreted, indicated by the prefix "s") biomarker endpoints were measured by ELISA. Overt cytotoxicity to cells in confluent adherent cultures (all systems other than the BT system) was assessed by measuring total protein levels using sulforhodamine B (SRB) staining in parallel cultures at the time of biomarker measurements, indicated as SRB endpoints. For proliferation assays for adherent cell types, individual cell types are cultured at sub-confluence and relative cell numbers quantified by SRB staining at time points optimized for each system (48 h: 3C and CASM3C systems; 72 h: BT and HDF3CGF systems; 96 h: SAg system). SRB was performed by staining cells with 0.1% SRB after fixation with 10% TCA and reading wells at 560 nm.Viability and proliferation of PBMC (T cells) was quantified by Alamar Blue reduction for the SAg and BT systems. For PBMC viability (referred to as PBMC Cytotoxicity within the assay endpoint names), cells were plated (75,000/well in a 96-well plate) and then chemical samples added for 1 h before addition of activators, SEB and TSST-1 (20 ng/mL final concentration each). Cells were incubated for 90 h. Then, Alamar Blue (20 uL/well) (Invitrogen, Cat DAL1100) was added for 6 h, and the plates were read with a fluorescence microplate reader at 546/580 nm (excitation/emission). For PBMC proliferation, cells were plated and activated as above but incubated for only 16 h prior to addition of Alamar Blue. Plates were read after 6 h.

outcome, inactive:
COC1=CC(=O)C[C@@H](C)[C@]12Oc1c(Cl)c(OC)cc(OC)c1C2=O, CCC(C)c1ccccc1O (stereo not given), O=C(O)CCC(F)(F)C(F)(F)C(F)(F)C(F)(F)C(F)(F)C(F)(F)F, O=C(NO)c1ccccc1, CN(Cc1cnc2nc(N)nc(N)c2n1)c1ccc(C(=O)N[C@@H](CCC(=O)O)C(=O)O)cc1, C=CC(=C)CC/C=C(\C)CCC=C(C)C, O=C1OC2(c3ccccc31)c1cc(I)c(O)c(I)c1Oc1c2cc(I)c(O)c1I, O=C1NS(=O)(=O)c2ccccc21, CN(CCO)S(=O)(=O)C(F)(F)C(F)(F)C(F)(F)C(F)(F)C(F)(F)C(F)(F)C(F)(F)C(F)(F)F, CCCCC(CC)C(=O)O (stereo not given), C=CC(=O)OCCC(F)(F)C(F)(F)C(F)(F)C(F)(F)C(F)(F)C(F)(F)C(F)(F)C(F)(F)F, CC(=O)Nc1ccc(O)cc1, COc1cc(OC)nc(NC(=O)NS(=O)(=O)Nc2ccccc2C(=O)N(C)C)n1, Cc1cccc2c1ccc1ccccc12, Cc1ccc(N=Nc2c(O)ccc3ccccc23)c(C)c1, CC(C)(C)c1ccc(O)c(O)c1, CCCCC=O, Cc1[nH]nc2c1N=C(c1ccccc1Cl)c1cc([N+](=O)[O-])ccc1N2, COc1cccc(O)c1, CCCCCCCCCCCCCCC, CC1=NN(c2ccccc2)C(=O)C1, CN(C)CCOC(c1ccccc1)c1ccccc1, O=C(O)CCC(F)(F)C(F)(F)C(F)(F)C(F)(F)C(F)(F)F, CC[N+](CC)(CC)Cc1ccccc1, CCCCCCCCCCCC, Clc1ccc(Nc2nnc(Cc3ccncc3)c3ccccc23)cc1, C[C@]12CC[C@@H]3c4ccc(O)cc4CC[C@H]3[C@@H]1C[C@@H](O)[C@@H]2O, OCC(CO)(CBr)CBr, Oc1ccc(Cc2ccccc2O)cc1

AC50, active:
N=C(N)c1ccc(OCCCCCOc2ccc(C(=N)N)cc2)cc1 12.3 µM, NC(=NCCCCCCN=C(N)/N=C(\N)Nc1ccc(Cl)cc1)/N=C(\N)Nc1ccc(Cl)cc1 3.88 µM, Oc1c(Cl)cc(Cl)cc1Sc1cc(Cl)cc(Cl)c1O 36 µM and 35.2 µM, CCCCc1oc2ccccc2c1C(=O)c1cc(I)c(OCCN(CC)CC)c(I)c1 17.7 µM, O=C(O)C(F)(F)OC(F)(F)C(F)(F)OC(F)(F)C(F)(F)OC(F)(F)C(F)(F)C(F)(F)C(F)(F)F 36.6 µM and 23.5 µM, C=COC(=O)C(C)(C)CCCCCC 30.2 µM, Cc1ccc(C(=O)c2ccccc2)cc1 0.0156 µM, CN(C)c1ccc(C(=C2C=CC(=[N+](C)C)C=C2)c2ccccc2)cc1 0.668 µM, CCCCCc1ccc(O)cc1 11.3 µM, O=C(CCCN1CCC(O)(c2ccc(Cl)cc2)CC1)c1ccc(F)cc1 9.25 µM, OCCN1CN(CCO)CN(CCO)C1 29.2 µM
